In the OligoGym collection:

Target: SPOCK1
Experiment: pooled miR-30 sensor sort-seq; sequence = guide strand
Conditions: shRNA
Note: reference of the scale not given here.

| Sequence | sensor-assay potency score (higher = more potent) |
| --- | --- |
| TATTTGTCCACACACCAGCACT | -1.26 |
| ATATTCTAGGTCATCCAGCAGG | -0.735 |
| TTGTCTAGGAAATTGCCGTGGT | 0.282 |

Target: SPOPL
Experiment: as above
Conditions: shRNA

| Sequence | sensor-assay potency score (higher = more potent) |
| --- | --- |
| TACTACTTTAACCTGTGTGTAA | -0.323 |
| TGTCGAAGTACACTGCACCTAT | -0.0442 |
| TCGCACATGACCTTCAGCCGTT | -0.42 |
| TAAAAACTGGAGATCGAGCTGC | 0.265 |
| TTTACTACTTTAACCTGTGTGT | -0.00218 |
| TTCTTCGCACATGACCTTCAGC | -0.607 |
| TATTTGTATTAGTATGTCCTGA | -0.376 |
| TTGAACTTTTTAACACTTCACC | -1.27 |
| AAATTTTACTACTTTAACCTGT | 0.191 |
| TGTAACACCAGCTTTCTGCTAT | 0.257 |
| TTTTGCTCGAACTTCACTTTTG | -1.29 |
| TTAACCTGTGTGTAACACCAGC | -0.559 |
